Measured values: PubChem BioAssay AID1159580 (chemical genetic matrix, 2015)
Several values for one entry are separate records, joined by “and”; a condition that tells them apart may be missing. Equal values may be shown once. Screen size: about 5,500 compounds; about 2,000 (36%) were called active. Another 18% or so got no clear call; they are omitted. Cut-off read from the data, not from the text of the source: active = normalized growth mostly below about 0.91 (no sharp cut-off); inconclusive = no clear call, values can overlap the other calls; inactive = mostly above about 0.92. The list shows a part of the results.

Test: chemical genetic growth profiling, strain panel (AID 1159580);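 note: tested at 20 µM; growth read once vehicle control cultures reached saturation at 30 °C; 1 = growth at the plate median or of vehicle wells; lower values mean less growth of the strain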
Conditions: S. cerevisiae deletion strains, growth OD

Measured: normalized growth

NC(=O)NC1NC(=O)NC1=O (configuration not stated)
inactive: locus YAL013W, strain DEP1, active compounds read low 0.994 | locus YAL021C, strain ccr4, active compounds read low 0.995 | locus YAL026C, strain drs2, active compounds read low 1 | locus YAL030W, strain snc1, active compounds read low 0.999 | locus YBL061C, strain skt5, active compounds read low 1 | locus YBR009C, strain hhf1, active compounds read low 0.999 | locus YBR021W, strain FUR4, active compounds read low 0.996 | locus YBR023C, strain chs3, active compounds read low 1 | locus YBR171W, strain sec66, active compounds read low 1.01 | locus YBR229C, strain ROT2, active compounds read low 0.987 | locus YBR231C, strain swc5, active compounds read low 0.996 | locus YBR279W, strain paf1, active compounds read low 1.01 | locus YCL011C, strain gbp2, active compounds read low 1.01 | locus YCL016C, strain dcc1, active compounds read low 1 | locus YCL029C, strain bik1, active compounds read low 0.976 | locus YCL061C, strain MRC1, active compounds read low 0.995 | locus YCL069W, strain vba3, active compounds read low 1.01 | locus YCR088W, strain abp1, active compounds read low 0.995 | locus YDL005C, strain med2, active compounds read low 1 | locus YDL035C, strain GPR1, active compounds read low 1.01 | locus YDL040C, strain nat1, active compounds read low 0.999 | locus YDL074C, strain BRE1, active compounds read low 1.01 | locus YDL101C, strain DUN1, active compounds read low 0.981 | locus YDL134C, strain PPH21, active compounds read low 0.982 | locus YDL185W, strain tfp1, active compounds read low 0.982 | locus YDL192W, strain arf1, active compounds read low 0.988 | locus YDR001C, strain nth1, active compounds read low 1.01 | locus YDR069C, strain doa4, active compounds read low 1 | locus YDR101C, strain arx1, active compounds read low 0.98 | locus YDR137W, strain rgp1, active compounds read low 0.991 | locus YDR150W, strain NUM1, active compounds read low 0.998 | locus YDR159W, strain sac3, active compounds read low 0.995 | locus YDR162C, strain NBP2, active compounds read low 0.992 | locus YDR195W, strain ref2 0.998 | locus YDR297W, strain sur2, active compounds read low 1.01 | locus YDR318W, strain mcm21, active compounds read low 0.986 | locus YDR334W, strain swr1, active compounds read low 1 | locus YDR335W, strain msn5, active compounds read low 1.01 | locus YDR388W, active compounds read low 0.979 | locus YDR392W, strain spt3, active compounds read low 0.958 | locus YDR502C, strain sam2, active compounds read low 1.02 | locus YEL003W, strain gim4, active compounds read low 1.01 | locus YEL037C, strain rad23, active compounds read low 1.01 | locus YEL061C, strain CIN8 (second series), active compounds read low 1.01 | locus YEL061C, strain CIN8, active compounds read low 1 | locus YER015W, strain faa2, active compounds read low 1 | locus YER016W, strain bim1, active compounds read low 1.01 | locus YER110C, active compounds read low 0.979 | locus YER111C, strain swi4, active compounds read low 1.01 | locus YER155C, strain BEM2 (second series), active compounds read low 1.01 | locus YER155C, strain BEM2, active compounds read low 0.997 | locus YER167W, strain BCK2, active compounds read low 1 | locus YFR010W, strain ubp6, active compounds read low 1.01 | locus YGL078C, strain dbp3, active compounds read low 0.989 | locus YGL086W, strain mad1, active compounds read low 0.999 | locus YGL167C, strain pmr1, active compounds read low 1 | locus YGL173C, strain kem1, active compounds read low 1 | locus YGL227W, strain vid30, active compounds read low 1 | locus YGL240W, strain doc1, active compounds read low 0.996 | locus YGL248W, strain PDE1, active compounds read low 0.986 | locus YGL253W, strain hxk2, active compounds read low 1 | locus YGR078C, strain PAC10, active compounds read low 0.987 | locus YGR135W, strain pre9, active compounds read low 0.998 | locus YGR229C, strain SMI1, active compounds read low 1.01 | locus YGR252W, strain gcn5, active compounds read low 1.13 | locus YHR013C, strain ard1, active compounds read low 1.01 | locus YHR027C, strain rpn1, active compounds read low 1 | locus YHR030C, strain SLT2, active compounds read low 0.994 and 1.03 | locus YHR079C, strain IRE1 (second series), active compounds read low 0.972 | locus YHR079C, strain IRE1, active compounds read low 1.02 | locus YHR094C, strain hxt1, active compounds read low 0.983 | locus YHR129C, strain ARP1, active compounds read low 0.983 | locus YHR142W, strain chs7, active compounds read low 1.01 | locus YHR200W, strain rpn10, active compounds read low 0.988 | locus YIL066C, strain RNR3, active compounds read low 0.994 | locus YIL073C, strain SPO22, active compounds read low 0.998 | locus YIL125W, strain kgd1, active compounds read low 0.999 | locus YIR030C, strain dcg1, active compounds read low 0.984 | locus YJL092W, strain hpr5, active compounds read low 1 | locus YJL095W, strain BCK1 (second series), active compounds read low 1 | locus YJL095W, strain BCK1, active compounds read low 0.98 and 1.03 | locus YJL115W, strain asf1, active compounds read low 0.997 | locus YJL129C, strain trk1, active compounds read low 0.997 | locus YJL134W, strain LCB3, active compounds read low 0.991 | locus YJL154C, strain vps35, active compounds read low 1.01 | locus YJL164C, strain tpk1, active compounds read low 1 | locus YJL166W, strain qcr8, active compounds read low 0.993 | locus YJL168C, strain set2, active compounds read low 0.98 | locus YJL187C, strain SWE1 (second series), active compounds read low 0.979 | locus YJL187C, strain SWE1, active compounds read low 1 | locus YJR043C, strain POL32, active compounds read low 0.979 | locus YJR066W, strain TOR1, active compounds read low 0.984
